# Measured values as given in publication PMC4336329 (PLoS ONE, 2015).
# In all, about 310,000 compounds went through this assay and about 14,000 (4.5%) showed an effect of 50% or more. The effect is printed as a negative number. This excerpt belongs to a sample that is enriched for strong results.
# Target: human ether-à-go-go-related gene (hERG) potassium channel (human, UniProt Q12809)
# Assay: primary screen, population patch clamp on CHO cells stably expressing hERG; higher = less effect of the substance
# 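Further: peak tail current of the secondary pulse compared with the same well before compound.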
# Chain of human ether-à-go-go-related gene (hERG) potassium channel (Q12809 whole entry, looked up): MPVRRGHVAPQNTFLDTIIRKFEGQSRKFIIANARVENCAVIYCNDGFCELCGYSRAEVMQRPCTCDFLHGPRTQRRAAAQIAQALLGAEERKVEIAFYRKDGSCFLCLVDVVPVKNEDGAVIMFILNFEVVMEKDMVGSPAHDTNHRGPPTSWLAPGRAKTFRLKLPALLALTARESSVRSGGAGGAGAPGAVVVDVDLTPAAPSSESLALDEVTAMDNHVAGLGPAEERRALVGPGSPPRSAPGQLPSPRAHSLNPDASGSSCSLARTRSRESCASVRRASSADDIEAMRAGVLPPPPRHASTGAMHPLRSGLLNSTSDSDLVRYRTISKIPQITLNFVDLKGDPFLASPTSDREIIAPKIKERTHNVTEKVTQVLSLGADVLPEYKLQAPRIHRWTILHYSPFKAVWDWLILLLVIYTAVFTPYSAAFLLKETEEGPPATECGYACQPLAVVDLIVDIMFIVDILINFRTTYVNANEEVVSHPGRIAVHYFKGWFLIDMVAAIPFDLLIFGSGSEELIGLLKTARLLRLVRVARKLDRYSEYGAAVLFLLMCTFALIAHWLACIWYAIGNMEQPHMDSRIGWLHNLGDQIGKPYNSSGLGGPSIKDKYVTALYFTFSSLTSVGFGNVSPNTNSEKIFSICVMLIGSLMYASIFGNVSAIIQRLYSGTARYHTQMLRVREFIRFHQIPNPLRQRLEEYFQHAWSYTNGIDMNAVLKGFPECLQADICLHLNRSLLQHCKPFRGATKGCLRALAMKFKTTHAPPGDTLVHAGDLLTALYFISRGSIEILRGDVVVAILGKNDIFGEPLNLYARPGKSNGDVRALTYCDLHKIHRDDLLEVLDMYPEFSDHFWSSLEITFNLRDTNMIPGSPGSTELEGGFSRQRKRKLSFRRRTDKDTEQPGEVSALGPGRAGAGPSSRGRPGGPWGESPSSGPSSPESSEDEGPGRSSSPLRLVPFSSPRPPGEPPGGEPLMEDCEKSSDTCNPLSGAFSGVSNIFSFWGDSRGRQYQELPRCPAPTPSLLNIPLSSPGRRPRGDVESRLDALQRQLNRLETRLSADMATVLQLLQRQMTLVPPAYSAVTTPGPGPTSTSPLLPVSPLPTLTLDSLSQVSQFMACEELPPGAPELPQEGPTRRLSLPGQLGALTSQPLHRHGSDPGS
row,SMILES,"hERG current change (%, negative = inhibition) at 10uM [%]"
1,O=C(Nc1ccccc1C(=O)NCCCN1CCOCC1)c1cccc([N+](=O)[O-])c1,-52.7
2,Cc1ccc(CN2CCSc3ccc(C(=O)NC4CCN(Cc5ccccc5)CC4)cc32)cc1,8.21
3,COC(=O)c1ccccc1NS(=O)(=O)c1ccc2[nH]c(=O)[nH]c2c1,16.4
4,COc1ccc(-n2c(C)cc(/C=C3/SC(=S)N(C)C3=O)c2C)cc1,20.7
5,Cc1ccccc1OCC(O)Cn1nnc2ccccc21 (stereo not drawn),5.21
6,CC1=C(C(N)=O)C(c2cccs2)n2nc(-c3cccc(Cl)c3)nc2N1 (stereo not drawn),-24.9
7,Cc1ccccc1CN1CCN(CC2CC2)CC1CCO (stereo not drawn),-4.79
8,COC(CNC(=O)CNC(=S)N(CCCN1CCOCC1)Cc1cccs1)OC,6.42
9,Cc1ccc(S(=O)(=O)N2CCN(Cc3nc4sc(C)c(C)c4c(=O)[nH]3)CC2)cc1,18.2
10,COc1ccc(NC(=S)N(CCCN2CCCC(C)C2)Cc2cccs2)cc1 (stereo not drawn),-68.9
11,Cc1cccc(Cn2c(N3CCN(C)CC3)nc3c2c(=O)n(C)c(=O)n3C)c1,-49
12,CCN(CC)CCn1c(SCC(=O)NCCC2=CCCCC2)nc2c(sc3ccccc32)c1=O,35.5
13,CCOC(=O)Nc1ccccc1C(=O)Nc1cc(C)cc(C)c1,28.9
14,Cc1ccccc1CNC(=O)CC1C(=O)NCCN1CC1CCCCC1 (stereo not drawn),6.33
15,O=C(NCc1ccccc1)C1CCCN(c2ncnc3c2nc2n3CCCCC2)C1 (stereo not drawn),-69.1
16,CCOC(=O)N1CCN(C(=O)/C(=C/c2cccs2)NC(=O)c2ccc(OC)c(OC)c2)CC1,-71.2
17,CCN(CC)CCn1c(NCc2ccccn2)nc2ccccc21.Cl,-34.4
18,CC1(OC(=O)C2CCCC2)C(=O)C=C2C=C(c3ccsc3)N(Cc3ccc4c(c3)OCO4)C=C2C1=O (stereo not drawn),-79.6
19,O=C(CN1CCN(Cc2ccccc2)CC1)Nc1ccc(N2CCOCC2)cc1,-3.67
20,CNCCCOc1ccc(C)cc1Br.O=C(O)C(=O)O,-10.9
21,c1ccc(-c2cc(N3CCOCC3)nc(-c3ccccc3)n2)cc1,-5.46
22,CC(C)Oc1ccc(CNC(=O)CC(c2ccccc2)c2cc(Cl)ccc2O)cc1 (stereo not drawn),11.8
23,Cc1cccc(NC(=O)CCN2CCCC(C)C2)c1.Cl (stereo not drawn),1.45

row,SMILES,"hERG current change (%, negative = inhibition) at 10uM [%]"
1,Cc1cccc(OCC(O)CN2CCN(CCN3C(=O)c4cccc5cccc(c45)C3=O)CC2)c1C (stereo not drawn),-35.7
2,COc1ccc(C(CNC(=O)c2ccc(Cl)c(S(=O)(=O)N3CCCC3)c2)N2CCCC2)cc1 (stereo not drawn),-57.6
3,CC(=O)c1ccc(NC(=O)C(C)N(C)CC(=O)Nc2cccc(F)c2)cc1 (stereo not drawn),-17.3
4,CC(C)(C)C(=O)Nc1c2c(nn1-c1ccc(F)cc1)CSC2,13.4
5,COc1ccc(CN(CCN)C2CC(C)N(C)CC2C)cc1.Cl (stereo not drawn),7.07
6,O=C(COc1ccc2ccccc2c1)N1CCN(C(=O)c2cccnc2)CC1,-25
7,CCO[C@@H]1OC(C(=O)N2CCN(Cc3ccc4c(c3)OCO4)CC2)=C[C@H](C2CC2)[C@H]1CCCO,-18.7
8,CCOc1ccc(S(=O)(=O)N2CCOCC2)cc1NC(=O)CSC(=S)N1CCCC1,-63
9,CCC1(c2ccccc2)NC(=O)N(CC(=O)Nc2ccc3c(c2)OCO3)C1=O (stereo not drawn),-6.09
10,O=C(CCn1c(=O)[nH]c2ccsc2c1=O)Nc1ccc(F)c(F)c1,21
11,Cn1ncc(Cl)c1C(=O)NCC1CCCO1 (stereo not drawn),9.21
12,CC(C(=O)NCC(=O)Nc1ccc(F)c(F)c1F)N1CCN(Cc2ccc(C#N)cc2)CC1 (stereo not drawn),-61
13,COc1ccc(N2CC(O)(c3ccc(F)cc3)[N+]3=C2CCCC3)cc1.[Br-] (stereo not drawn),-3.37
14,O=C(NC1CCCCC1)c1n[nH]c2c1CCCCC2,2.43
15,CN(C)CCNc1ncnc2c1sc1nc(N3CCCC3)c3c(c12)CC(C)(C)OC3,-20.4
16,COc1ccc(C(=O)c2coc3ccc(O)c(CN4CCCC4)c23)cc1,-73.4
17,C=C1c2ccccc2NC(=O)N1c1ccc(OC)cc1,12.8
18,COc1ccccc1C(=O)NCCC(=O)OCC(=O)Nc1ccc(S(N)(=O)=O)cc1,-2.51
19,Cc1cc(C)n2c(-c3ccccc3Cl)nnc2n1,-14.8
20,Cc1ccc(C(=O)NCCc2nnc3ccc(SCC(=O)N4CCCCC4)nn23)cc1,4.02
21,CCN(CC)CCCNC(=O)c1ccc(OCC(=O)Nc2ccccc2C(F)(F)F)c(OC)c1,-70.5
22,Cc1ccccc1-n1c(SCc2cc(=O)n3ccccc3n2)nc2[nH]ncc2c1=O,-35.2
23,COc1ccc(S(=O)(=O)N2CCC(C(=O)NCCC3=CCCCC3)CC2)cc1C,-56.2

row,SMILES,"hERG current change (%, negative = inhibition) at 10uM [%]"
1,C#Cc1ccc([C@@H]2C=C(C(=O)N3CCN(Cc4ccc5c(c4)OCO5)CC3)O[C@H](OCCCCO)C2)cc1,-64.1
2,O=C1CC2(CCCCC2)Oc2ccc(O)cc21,-11.8
3,Cc1oc(-c2ccccc2F)nc1CN1CCC(C(=O)NC2CC2)CC1,-34.3
4,COC(=O)c1cc2occc2n1Cc1ccc(Cl)cc1,9.68
5,COC(=O)c1ccc(CSc2ccc3nnc(-c4ccc(OC)c(OC)c4)n3n2)o1,-15.1
6,Cc1ccc(C(C)C)c(OCC(O)CN2CCOCC2)c1 (stereo not drawn),-2.99
7,CCOc1ccc2[nH]c3c(NCCN(C)C)ncnc3c2c1,-19
8,CC(C)(C)c1ccc(OCCC(=O)OCC(=O)NC(=O)NC2CCCC2)cc1,10.7
9,Cc1ccccc1C(=O)N1CCC(C(=O)Nc2ccccc2N2CCCC2)CC1,-0.721
10,COc1ccccc1NC(=O)C(=O)N(c1cccnc1)C(C(=O)NC(C)(C)C)c1ccccc1 (stereo not drawn),18.7
11,COc1ccc(C(CNC(=O)COc2ccccc2)N2CCCCC2)cc1 (stereo not drawn),-29.3
12,COc1cccc(CN2CCCC(C(=O)c3ccc4c(c3)OCO4)C2)c1O (stereo not drawn),-65.5
13,CSc1ccc(C(=O)C2CCCN(CCCn3cccn3)C2)cc1 (stereo not drawn),-76.8
14,O=C(CSCc1ccc([N+](=O)[O-])cc1)NCCSCc1ccccc1,-70.1
15,COc1ccc(OC)c(NC(=S)NCc2cccs2)c1,-18.3
16,Cc1nc2c(C)cccn2c(=O)c1NC(=O)COc1ccccc1,-12.1
17,O=C(NCc1ccccc1Cl)/C(=C\c1cccnc1)NC(=O)c1ccccc1,-48.7
18,CN=C1c2cc3c(Br)c(OC)ccc3n2CCN1C.Cl,-66.9
19,C/C(=N\N1CCN(c2ccc(Cl)cc2)CC1)c1cccc([N+](=O)[O-])c1,-12.4
20,CSCCC(NC(=O)C12CC3CC(CC(C3)C1)C2)C(=O)OCC(=O)c1ccccc1 (stereo not drawn),12.7
21,COC(=O)C[C@H]1c2cc(F)cc(F)c2S(=O)(=O)N1C1CCN(Cc2ccccc2)CC1,-32
22,Cc1cc(NC(=O)CSc2nnc(-c3cccnc3)n2C2CCCCC2C)no1 (stereo not drawn),3.83
23,O=C(C1=C[C@@H](c2csc3ccccc23)C[C@@H](OCc2ccc(CO)cc2)O1)N1CCN(Cc2ccc3c(c2)OCO3)CC1,1.69

row,SMILES,"hERG current change (%, negative = inhibition) at 10uM [%]"
1,Cc1cc(C(=O)N2CCN(c3ccccc3)CC2)c(C)o1,-1.46
2,Cc1ccc(NC(=O)CNC(=O)c2ccco2)nc1,17.3
3,CC(=O)c1cccc(OCC(O)CNCCOc2ccc(C)cc2)c1 (stereo not drawn),-36.5
4,CC(=O)c1cccc(NC(=O)N2CCCC2C(=O)NCc2ccccc2)c1 (stereo not drawn),15
5,CCOC(=O)C1(CC)CC(CSc2nc3ccccc3[nH]2)OC1=O.Cl (stereo not drawn),-2.61
6,Cc1cccn2c(=O)nc(SCC(=O)N3CCN(c4ccccc4)CC3)nc12,-67.6
7,CCOc1ccc(NC(=O)c2ccc(-n3cccn3)nc2)cc1,18.7
8,Cc1cc(-c2ccc(C)c(S(=O)(=O)NCCCN3CCN(c4ccccc4F)CC3)c2)on1,10.3
9,CCN(CCCNC(=O)C1CCN(S(=O)(=O)CC)CC1)c1ccccc1,-21.7
10,CCN(CC)CCCn1c(=S)[nH]c2cc(OC)c(OC)cc2c1=O,-2.6
11,CCC[n+]1c2ccccc2cc2ccccc21.[I-],23.7
12,CCOC(=O)c1sc(NC(=O)CSc2nncn2C)nc1C,9.68
13,CN1C(=O)NC(c2ccccc2[N+](=O)[O-])C2=C1CCCC2=O (stereo not drawn),10.1
14,CN1CCN(C2=Nc3cc(F)ccc3Cc3ccccc32)CC1,-35.7
15,O=S(=O)(NCc1cccnc1)c1cccc2cccnc12,6.44
16,CCCCc1ccc(S(N)(=O)=O)cc1,15.7
17,CC(C)CC(=O)Nc1ncnc2c1C(=O)CC(C)(C)C2,-0.157
18,CC1C(=O)NN=C1C(=O)N/N=C/c1cccs1 (stereo not drawn),17.3
19,CC1=NNC(=O)C1CCC(=O)N/N=C(\C)c1ccccc1 (stereo not drawn),28.3
20,O=C(Nc1ccccc1)c1ccc(NCC2CCCO2)c([N+](=O)[O-])c1 (stereo not drawn),-2.42
21,Cc1ccc(NC2=C(Cl)C(=O)OC2OC(=O)c2ccco2)cc1 (stereo not drawn),-42.2
